The list is not random: actives were taken first. Their share in the collection is about 6.9%.
GRIN3A LBD mod = binders of NR3A ligand-binding domain, primary screen, biophysical, differential scanning fluorimetry, uHTS; Glutamate receptor ionotropic, NMDA 3A (GRIN3A) ligand-binding domain; NR3A LBD differential scanning fluorimetry, Tm shift; 0% = protein alone, 100% = glycine-bound protein; Tm shift relative to glycine control, % at 25 µM; hit rate 2.5% among 340,000; AID 1259313, 2017;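 active = melting temperature shift of at least 10% of the positive control shift, at one fixed dose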
SKKanGAS inh = S. pyogenes SKKanGAS growth inhibitors in kanamycin, primary screen, streptokinase expression inhibitor project, SKKanGAS strain, BacTiter-Glo luminescence; 6 h; inhibition, % at 7.5 µM; hit rate 1.3% among 300,000; AID 1662, 2009;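 active = mean replicate score, as percent of positive control median, at least 50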;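 note: strain carries kanamycin resistance gene driven by streptokinase promoter and grows in 40 µg/ml kanamycin; loss of luminescence reflects streptokinase promoter inhibition or plain growth inhibition; 0% = median of DMSO wells and 100% = positive control at its reference dose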
Beta cell apopt = inhibitors of cytokine-induced beta cell apoptosis, primary screen, luminescence. protection from apoptosis, % (test concentration not listed). INS-1E cytokine-induced death, ATP luminescence, 48 h; percent of positive-control rescue, neutral wells zero. hit rate 0.8% among 300,000;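 active = Every replicate reaches about 75%, or at least half do and their mean reaches it too, limit read from the data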;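 note: 0% = cytokine-treated negative control wells and 100% = positive control rescue; higher means more ATP so stronger rescue from cytokine killing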
CSC inhib = cancer stem cell viability inhibitors, primary screen, luminescence; cancer stem cell-like cells viability; inhibition, % at 7.5 µM; hit rate 1.1% among 300,000; in the data active = inhibition above about 75%; tested in HMLE shEcad cells
MPTP block = mitochondrial permeability transition pore inhibitors, primary screen, biochemical, isolated mouse mitochondria, absorbance; inhibition, % at 10 µM; Ca2+ swelling absorbance, 30 min; hit rate 1.4% among 360,000;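 active = inhibition of 50% or more, scaled per plate between neutral and stimulator controls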;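 note: 0% = DMSO wells given calcium and 100% = 1 mM EGTA wells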
Mdm2 MdmX PPI = inhibitors of human Mdm2-MdmX association, primary screen, cell-based, luminescence, split luciferase, SaOS-2, uHTS | Protein Mdm4 (Homo sapiens) + E3 ubiquitin-protein ligase Mdm2 (Homo sapiens), … | SaOS-2 split-luciferase Mdm2/MdmX complementation | inhibition, % at 8 µM | hit rate 3% among 330,000 | AID 485346, 2010;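 active = inhibition of at least 50% at 8 µM in the primary screen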
Mdm2 MdmX conf = Mdm2-MdmX complex disruptors, retested hits, confirmation, luminescence, single concentration; Mdm2-MdmX binding, luminescent assay; AID 489028, 2010; hit rate 55% among 10,000; shares compounds with Mdm2 MdmX PPI; inhibition, % at 8 µM; in the data active = inhibition above about 40%
Full FLuc ctr = full-length luciferase signal inhibition, confirmation, counter-screen for Mdm2/MdmX interaction inhibitor project, cell-based, single concentration, SaOS-2; SaOS-2 full-length luciferase counterscreen, luminescence; AID 504607, 2011; shares compounds with Mdm2 MdmX PPI; hit rate 77% among 6,200; inhibition, % at 8 µM;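 active = mean inhibition at 8 µM reaching about 37%, which flags the compound as non-specific, limit read from the data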;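 note: p53-null SaOS-2 cells with luciferase driven by a doxycycline-inducible promoter; compound on cells about two nights before reading with doxycycline added after day one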
MPTP counter = fluorescence retest of MPTP screen hits in isolated mitochondria, single concentration. shares compounds with MPTP block. membrane potential, Rhodamine 123 fluorescence. inhibition, % at 10 µM. hit rate 78% among 5,000. AID 624504, 2012; in the data active = inhibition above about 22%;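 note: 0% = DMSO vehicle and 100% = positive control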
Starred values were filed as active, the others as inactive; nt = not tested or not shown.

SMILES	GRIN3A LBD mod	SKKanGAS inh	Beta cell apopt	CSC inhib	MPTP block	Mdm2 MdmX PPI	Mdm2 MdmX conf	others
COc1ccc(/C=N/NC(=O)c2cc3cc(OC)c(OC)cc3[nH]2)cc1	4	12	25	11	0	-5	nt
CCOC(=O)c1ccc(NC(=O)Nc2ccon2)cc1	0	-4	23	78*	50*	53*	43*	Full FLuc ctr=115*;MPTP counter=65*
O=C(N/N=C/c1ccc2c(c1)OCO2)c1cccc2ccccc12	-1	1	-4	nt	-1	50	nt
O=C(Cc1c(F)c(F)c(F)c(F)c1F)Nc1nc(-c2ccccc2)cs1	12*	19	5	83*	54*	57*	39	Full FLuc ctr=84*;MPTP counter=92*
CCCc1c(NC(=O)Nc2ccc(F)cc2)cnn1-c1ccc(Cl)cc1	2	30	2	25	88*	61*	32	MPTP counter=74*
COc1ccc(COC(=O)Nc2cn(C)nc2C(F)(F)F)cc1	3	3	1	4	0	10	nt
CCOC(=O)c1c(S(=O)(=O)NCC(=O)Nc2ccc(F)cc2)c(C)n(C)c1C	2	-3	-3	10	-1	8	nt
Cc1ccc(S(=O)(=O)N2CCOCC2)cc1C(=O)N1CCN(c2ccc(C(F)(F)F)cn2)CC1	3	nt	-4	-15	0	7	nt
CCCCOc1ccc(C(=O)C(CN2CCOCC2)c2ccccc2)cc1 (stereo not given)	5	2	67	111*	-4	94*	74*	Full FLuc ctr=21
Cc1cc(C)c2nc(-c3ccccn3)cc(C(=O)NCc3ccc(S(N)(=O)=O)cc3)c2c1	-3	-20	7	23	0	54*	-3
O=C(O)[C@@H]1CC(O)CN1C(=O)CCc1c[nH]c2ccccc12 (stereo not given in full)	-1	-4	-3	-1	-1	10	nt
O=c1c2c(ncn2C2CCCC2)n(Cc2ccccc2)c(=O)n1CCOc1ccc(Br)cc1	2	-8	2	29	-4	19	nt
COc1ccc(OC)c(NC(=O)c2ccc(OC3CSC3)cc2)c1	3	0	2	-1	1	6	nt
CC(C)(C)n1nnnc1C(c1ccc(C(F)(F)F)cc1)N(Cc1ccccc1)Cc1ccco1 (stereo not given)	0	-11	117*	-13	15	77*	-4
Cn1c(SCC(=O)Nc2cccnc2Cl)nc2ccccc21	2	nt	-8	2	0	-8	nt
COC(=O)c1sc(NC(=O)c2cc(-c3ccccc3)nc3ccccc23)c(C#N)c1C	21*	26	61	0	66*	95*	92*	Full FLuc ctr=35;MPTP counter=70*
COc1ccc(/C(O)=C2\C(=O)C(=O)N(c3cc(C)on3)C2c2cccc(OC)c2OC)cc1C (stereo not given)	2	10	2	-1	1	9	nt
O=C1/C(=C/c2cccs2)SC(=S)N1CCCC(=O)N(CCO)c1ccccc1	4	3	-33	-5	4	53*	32
O=C(N/N=C/c1c(O)ccc2ccccc12)c1[nH]ncc1Br	30*	14	103*	108*	55*	65*	76*	Full FLuc ctr=41*;MPTP counter=55*
COc1cc(CC(=O)OCC(=O)c2ccc(F)cc2)cc(OC)c1OC	3	nt	4	4	-1	14	nt
O=[N+]([O-])c1cc(S(=O)(=O)NCCCN2CCOCC2)ccc1Cl	3	-1	-7	8	0	8	nt
C[n+]1c2n(c3ccccc31)N=C(c1cc(C(C)(C)C)c(O)c(C(C)(C)C)c1)CS2	-6	22	107*	-14	94*	78*	75*	Full FLuc ctr=38*;MPTP counter=103*
COc1cc(OC)cc(C(=O)Nc2sc3c(c2C(N)=O)CCC3)c1	0	-3	2	-1	1	15	nt
CN(C)S(=O)(=O)c1ccc(SCC(=O)N2CC(=O)Nc3ccccc32)nc1	1	nt	-2	nt	-2	-20	nt

From PubChem BioAssay
